Assay outcomes from PubChem.
Most compounds without a hit are left out; they make up all but 6.7% or so of the library.
KB-V1 cytotox – KB-V1 MDR subline cytotoxicity; KB-V1 MDR cells viability, CellTiter-Glo, 72 h; Potency, µM (highest dose often 46.1 µM), usual class: cytotoxic; 400,000 tested, 3.4% active; also: nearly all actives have a fitted effect of over 60% in size
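KB-V1 MDR subline cells in DMEM (phenol-red free, 10% FBS) exposed to compounds in qHTS concentration series for 72 h at 37 degrees C. Viability read by CellTiter-Glo luminescence; concentration-effect curves fitted after normalization and correction.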
PINK1 expr mod – PINK1 expression modulation. AID 624263. Potency, µM (highest dose often 76.6 µM), most hits filed as activators. 410,000 tested, 0.2% active. PINK1 immunofluorescence, high-content cytometry, 24 h; active = well fitted activation curve with a large enough effect; inconclusive = small, poorly fitted or top-dose-only effect; cell line not stated here; also: nearly all actives have a fitted effect of over 65% in size
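Stable cell line treated 24 h with compounds at 5 concentrations (CCCP controls), then fixed and immunostained for PINK1 plus nuclear and cell stains; PINK1 immunofluorescence quantified by laser-scanning microplate cytometry.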
SW480 rerep – induces DNA re-replication in SW480 colon adenocarcinoma cells; AID 624297; Potency, µM (series often up to 46.1 µM), actives largely listed as activators; SW480 DNA re-replication, Hoechst DNA content imaging, 48 h; 340,000 tested, 1.8% active; also: nearly all actives have a fitted effect of over 55% in size
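Treated cells incubate 48 hr (37 C, 5% CO2), are stained 40 min with Hoechst, and nuclear fluorescence is enumerated; a rise in nuclei with high DNA signal marks re-replication.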
MCF10A rereplic – inducers of DNA re-replication in MCF 10A breast cells; MCF 10A DNA re-replication, Hoechst nuclear intensity, 48 h; Potency, µM (series often up to 46.1 µM), most hits filed as activators; 350,000 tested, 2.9% active; AID 624296; also: nearly all actives have a fitted effect of over 50% in size
KB-3-1 cytotox – KB-3-1 parental cell cytotoxicity | 400,000 tested, 1.4% active | Potency, µM (titrated, usually from 46.1 µM), hits mostly cytotoxic | KB-3-1 viability, CellTiter-Glo ATP luminescence, 72 h; also: nearly all actives have a fitted effect of over 60% in size
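KB-3-1 parental drug-naive adenocarcinoma cells in DMEM/10% FBS, incubated 72 h at 37 C with pin-transferred compounds across a concentration series. Viability by CellTiter-Glo luminescence; concentration-response curves fitted after normalization.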
Numbers stand for hits; i = inactive; ? = inconclusive; nt = no result shown; [ ] = another dose, or the depositor's remark. Unless noted, calls follow the shape of the dose curve; as a rule, active = well fitted curve in the direction sought with a large enough effect; inconclusive = small, poorly fitted or top-dose-only effect, or another doubt; inactive = no such curve, though single readings can be large; an effect the other way counts as inactive or inconclusive.

SMILES	KB-V1 cytotox	PINK1 expr mod	SW480 rerep	MCF10A rereplic	KB-3-1 cytotox
O=C(N/N=C/c1cc(Cl)ccc1O)c1cccnc1	i	i	1.3µM	?	?
CC(C)Sc1nc2ccccc2n2cnnc12	i	i	i	i	i
Cc1ccc(Cn2c(C3CCCN3c3nc(-c4ccc(F)cc4)cs3)nc3cc(Cl)c(Cl)cc32)cc1 (stereo not drawn)	i	i	i	i	i
CC(=O)Nc1cc(C(=O)NCc2ccco2)ccc1Sc1ccc(Cl)cc1	?	i	i	i	i
Clc1ccc(/C=N/Nc2nnc(Cl)c3ccccc23)cc1	i	?	i	i	i
CC1CCCCC1NC(=O)CSc1nnc(-c2ccco2)n1N (stereo not drawn)	i	i	nt	nt	i
Cc1ccc(CN2CCCn3nc(C(=O)NCCc4ccccc4Cl)cc3C2=O)cc1	i	i	nt	nt	i
COCC1CCCCN1C(=O)c1cccc(OC2CCN(S(C)(=O)=O)CC2)c1 (stereo not drawn)	i	i	i	i	i
CCOC(=O)Cn1c(=O)c2c(nc(N3CCOCC3)n2C)n(C)c1=O	i	i	i	i	i
C=CCNc1ncnc2c1ncn2[C@H]1CN(Cc2ccc(-c3ccccc3)cc2)C[C@@H](CO)O1	i	i	nt	nt	?
COC(=O)/C=C1\OC(c2ccccc2)c2ccccc21 (stereo not drawn)	?	nt	nt	nt	i
CCCCOCCCNC(=O)C[C@@H]1C[C@@]2(C(=O)OCC)CCC=C2N(Cc2ccc3c(c2)OCO3)C1=O	?	i	nt	nt	i
COc1ccccc1-c1cc2nc(-c3ccccc3)cc(N3CCN(C(=O)c4ccoc4)CC3)n2n1	9.2µM	i	nt	nt	?
CCNC(=O)[C@@H]1CCCN1C(=O)[C@H](CCCN=C(N)N)NC(=O)[C@H](CC(C)C)NC(=O)[C@@H](Cc1c[nH]c2ccccc12)NC(=O)[C@H](Cc1ccc(O)cc1)NC(=O)[C@H](CO)NC(=O)[C@H](Cc1c[nH]c2ccccc12)NC(=O)[C@H](Cc1cnc[nH]1)NC(=O)[C@@H]1CCC(=O)N1	nt	nt	?	29.9µM	nt
CC(=O)Nc1ccc(OC2=NS(=O)(=O)c3ccccc32)cc1	i	nt	nt	nt	i
CC(C)(C)C1CCc2c(sc(NC(=O)CSc3ncn[nH]3)c2C#N)C1 (stereo not drawn)	16.4µM	?	?	?	?
Cc1ccc(NC(=O)c2cccc(-n3cnnn3)c2)cc1Cl	i	i	0.65µM	?	i
COc1ccc(Cn2c(CCC(=O)Nc3ccccc3)nc3cccnc32)cc1	i	i	i	i	i
Cc1cc(C)c2oc(-c3ccc(C)c(NC(=S)NC(=O)c4cccs4)c3)nc2c1	i	i	i	9.2µM	i
COC(=O)c1sccc1NC(=O)c1c(C)c(-c2cccc(Cl)c2)nc2ccccc12	10.3µM	i	i	i	i
Fc1cccc(Nc2nc(N3CCOCC3)nc(N3CCOCC3)n2)c1	i	i	?	23µM	?
Cc1c(C(=O)NCC2(N3CCOCC3)CCCC2)cnn1-c1nccc(-c2ccccc2F)n1	nt	i	nt	nt	nt
COc1ccc(S(=O)(=O)N(CC(=O)NCc2ccncc2)c2cc(C)cc(C)c2)cc1OC	i	i	i	i	i
CN(C(=O)COC(=O)c1n[nH]c2ccccc12)c1ccccc1	8.2µM	i	i	i	i
CSc1ccccc1OCc1cc(C(=O)N2CCCC(C)C2)no1 (stereo not drawn)	?	i	i	i	i
SMILES	KB-V1 cytotox	PINK1 expr mod	SW480 rerep	MCF10A rereplic	KB-3-1 cytotox
Cc1ccc(N=c2oc3cc(O)ccc3cc2C(N)=O)cc1	i	i	16.4µM	9.2µM	i
CCOC(=O)[C@]12CCC=C1N(Cc1ccc3c(c1)OCO3)C(=O)[C@H](CC(=O)NCC13CC4CC(CC(C4)C1)C3)C2	23.1µM	i	nt	nt	?
COc1ccc(/C=C2\N=C(SC)N(c3ccccc3OC)C2=O)cc1	i	i	18.4µM	?	?
COc1ccc(-c2nnc(CSc3nnc(-c4ccncc4)n3C3CCCCC3)o2)cc1OC	13µM	i	i	i	i
O=C1/C(=C/c2ccccc2)CCC1C1CCCC1 (stereo not drawn)	i	i	i	i	i
COC(=O)CC(=O)CSc1nc2c(cc1C#N)CCC2	?	?	?	1.6µM	i
N#C/C(=C\c1cccnc1)c1nc2c(s1)CCCC2	?	i	i	i	i
COc1ccc(/C=C/c2c([N+](=O)[O-])c(=O)n(C)c(=O)n2C)cc1OC	i	nt	i	i	i
CC(C(=O)NCc1ccccc1)n1c(CSCCOc2ccccc2)nc2ccccc21 (stereo not drawn)	?	nt	nt	nt	i
CCOC(=O)C1CCCN(c2nc(C)nc3c2oc2ccccc23)C1 (stereo not drawn)	8.2µM	i	i	i	i
O=C(NCCOc1ccccc1)c1n[nH]c(=O)c2ccccc12	23µM	i	i	i	i
CC(=O)/C(=N/Nc1ccccc1Cl)Sc1nnc(C(O)c2ccccc2)n1-c1ccccc1 (stereo not drawn)	16µM	i	i	i	i
COc1cc(C2CC(c3c(C)cc(C)[nH]c3=O)=NN2c2ccccc2F)cc(OC)c1OC (stereo not drawn)	i	i	?	23.1µM	i
Cc1nc(Nc2ccc(O)cc2)c2c3c(sc2n1)CCCC3	i	i	i	?	i
CN1CCC(N(C)C(=O)c2ccccc2Nc2ccc(SC(F)F)cc2)CC1	i	i	i	8.2µM	i
CCOC(=O)c1c(C)[nH]c(C)c1C(=O)COC(=O)c1cccc(S(=O)(=O)N(CC)CC)c1	i	i	i	?	i
CCn1nc(NC(=O)CC(C)C)c2cc3cccc(C)c3nc21	i	i	21µM	9.2µM	i
COc1ccc(C(=O)Nn2c(SCC(=O)N3CCC(C)CC3)nc3ccccc3c2=O)cc1	5.17µM	i	i	i	i
O=[N+]([O-])c1ccc(N/N=C/c2cn(-c3ccccc3)nc2-c2ccccc2)cc1	?	i	10µM	1.6µM	i
O=C(Nc1ccccc1)c1ccc(S(=O)(=O)N2CCCC2)cc1	i	i	i	i	i
CN=C(NC(=O)Nc1c(C)cccc1C)NC(=O)Nc1c(C)cccc1C	i	i	i	i	i
Cc1cc(N2CCC(C)CC2)nc2ccc(NC(=O)Cc3c(F)cccc3Cl)cc12	i	i	nt	nt	i
Cc1cc(Cl)ccc1C(O)c1ncc(-c2ccc(F)cc2)[nH]1 (stereo not drawn)	i	i	nt	nt	i
CCc1ccccc1N(CC(=O)Nc1cccnc1)S(=O)(=O)c1ccccc1	?	i	i	i	i
O=c1ccc(/C=C/c2ccccc2)nn1Cc1ccc(F)cc1	i	i	i	?	i
SMILES	KB-V1 cytotox	PINK1 expr mod	SW480 rerep	MCF10A rereplic	KB-3-1 cytotox
Cc1ccc(-c2cc(NC=O)c3ncc(-c4cnn(C)c4)n3c2)cc1	5.8µM	i	nt	nt	10.3µM
Cn1cc(C(=O)N/N=C/c2ccc3c(c2)OCO3)c2ccccc21	?	i	?	?	8.2µM
Cc1cccc(N2CCN(C(=O)CCN3C(=S)NC(C)(C)CC3C)CC2)c1C (stereo not drawn)	4.11µM	i	i	i	i
CC(=O)c1ccc(OCCCC(=O)NCCc2ccccc2)cc1	i	i	?	i	i
Cc1cccc(CNc2ncnc3ccc(-c4ccc5c(c4)OCCO5)cc23)c1	i	22µM	i	?	8.2µM
CCOc1ccc(Nc2nc(Cc3nnc(SCC(=O)c4ccc(C)c(C)c4)o3)cs2)cc1	13µM	i	?	i	i
Cc1cc(C)nc(N2CCC(C(=O)N3CCN(c4cc(Cl)ccc4C)CC3)CC2)n1	4.11µM	i	?	?	?
